Compounds with a hit are over-represented: about 32% of the library has one in this group of screens.
PostGolgi yeast: growth inhibition of a yeast mutant, post-Golgi transport screen; inhibition, % at 10 µM; actives 0.9% (n = 98,000); post-Golgi transport phenotypic cell assay; AID 739;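 also: yeast cells grown in 1536-well plates; yeast grown about 18 h at 30C before absorbance read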
CYP2C9 inhib: inhibitors of human CYP2C9. P11712. CYP2C9 Supersomes, luciferin-H conversion, luminescence. inhibition, % at 5 µM. actives 20% (n = 96,000);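 active = blocking of liver enzyme CYP2C9 beyond about 50% at 5 µM, limit read from the data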
PostGolgi ctrl: inhibits growth of the yeast control strain; efflux-deficient yeast background strain, growth absorbance A615, 16 h; inhibition, % at 10 µM; actives 5% (n = 98,000)
CYP2C19 inh: human CYP2C19 inhibition | P33261 | AID 778 | CYP2C19 Supersomes, luciferin-H EGE luminescence, 30 min | actives 21% (n = 96,000) | inhibition, % at 5 µM;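 active = CYP2C19 inhibition above a set limit at 5 µM in the primary screen, cut at about 50% in these data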;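 also: plate controls were negative control wells for no effect and 2.5 mM tranylcypromine positive control for full effect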
Target sequence (P33261 whole entry, looked up): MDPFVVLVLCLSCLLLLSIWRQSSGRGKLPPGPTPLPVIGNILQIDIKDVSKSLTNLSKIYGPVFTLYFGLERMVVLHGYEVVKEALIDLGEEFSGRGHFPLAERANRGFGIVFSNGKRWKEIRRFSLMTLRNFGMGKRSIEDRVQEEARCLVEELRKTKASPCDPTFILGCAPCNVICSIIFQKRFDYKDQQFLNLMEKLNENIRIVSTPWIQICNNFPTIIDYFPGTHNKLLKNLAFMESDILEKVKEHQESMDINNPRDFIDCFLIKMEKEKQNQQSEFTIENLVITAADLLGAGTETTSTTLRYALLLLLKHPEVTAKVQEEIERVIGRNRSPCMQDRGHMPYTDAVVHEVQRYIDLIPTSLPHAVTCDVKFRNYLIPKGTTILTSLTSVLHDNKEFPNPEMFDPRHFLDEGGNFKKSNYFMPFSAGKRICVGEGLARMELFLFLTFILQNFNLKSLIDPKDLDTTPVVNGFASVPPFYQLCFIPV
CYP2C9 act: CYP2C9 (human) activation; P11712; recombinant CYP2C9, luciferin-H conversion, luminescence; active compounds read high; factor 1 = untreated enzyme, 0 = blocked; actives 1.4% (n = 96,000); activation factor at 5 µM; AID 1024;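 active = activation factor of 2 or more for CYP2C9 at a 5 µM dose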;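 also: 0 = sulfaphenazole-blocked wells and 1 = vehicle-only wells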
CYP2C19 act: cytochrome P450 2C19 (human) activation. AID 1025. 96,000 tested, under 10 active. P33261. activation factor at 5 µM. recombinant CYP2C19, luciferin-H EGE luminescence; active compounds read high; 0 = fully inhibited enzyme, 1 = untreated enzyme;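 active = activation factor of at least 2 at 5 µM in the primary screen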;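 also: 0 = wells with 2.5 mM tranylcypromine and 1 = vehicle-only wells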
Active calls of the source: *; . = no result given. Rule as the data show it, unless noted: active = inhibition above about 30%; inactive = the rest.

SMILES	PostGolgi yeast	CYP2C9 inhib	PostGolgi ctrl	CYP2C19 inh	CYP2C9 act	CYP2C19 act
Cc1ccc(O)c(NC(=O)c2cccc(NC(=O)c3ccco3)c2)c1	-6.2	2.3	11.8	52.9*	1	0.5
COc1ccc(CCNC(=O)NC23CC4CC(CC(C4)C2)C3)cc1OC	-2.1	-46.5	6.9	37.3	1.5	0.6
Cc1cc(CCN2CCC(=O)NC2=O)ccc1OC(C)C	-8.2	7.4	0.3	51.2*	0.9	0.5
CCOc1ccc(NS(=O)(=O)c2ccc(NC(C)=O)c(OC)c2)cc1	2.9	25.3	8.9	51.8*	0.7	0.5
CCN(CC)S(=O)(=O)c1cc(C(=O)NC2=NCCS2)ccc1Cl	2.2	27.8	1.2	18.9	0.7	0.8
CC(C)CCNC(=O)CN(CCCN1CCOCC1)C(=O)Cn1nnc(-c2ccc(F)cc2)n1	-19.6	52.2*	14.4	39.2	0.5	0.6
O=C(NC(=S)Nc1cc(Cl)ccc1N1CCOCC1)c1ccc(-c2cccc(Cl)c2)o1	-3.8	7.2	-9.1	-17.7	0.9	1.2
Cc1ccccc1NC(=O)Nc1ccccc1Br	9.7	3.1	3.3	11.5	1	0.9
O=C(NCCCCc1ccccc1)C1CC(c2ccccc2[N+](=O)[O-])=NO1 (configuration not stated)	5.2	37.3	17.5	51.4*	0.6	0.5
CCC(=O)Nc1ccccc1C(=O)OCC(=O)c1ccccc1	4.3	91.2*	12.0	72.7*	0.1	0.3
COc1ccc(C(=O)N2CCC(n3c(C)nc4cc(F)ccc43)CC2)cc1OC	2.0	38.2	5.5	8.6	0.6	0.9
O=C(COC(=O)c1ccc(S(=O)(=O)NCc2ccco2)cc1)Nc1ccc(OC(F)F)cc1	3.4	60.9*	5.3	29.4	0.4	0.7
C=CCS/C(=N\n1cnc2ccccc2c1=O)N1CCCCC1	-7.9	51.3*	5.3	16.4	0.5	0.8
CCOC(=O)Cn1nnnc1CN(Cc1ccccc1)Cc1cc2cc(CC)ccc2[nH]c1=O	2.1	62.5*	3.1	48.2	0.4	0.5
CCCC(=O)N(C)c1nnc(-c2ccc(OC)cc2)s1	3.4	42.9	8.5	28.3	0.6	0.7
C=CCNc1nc(N)c(C(=O)c2ccc3c(c2)OCO3)s1	18.0	-31.5	9.6	89.7*	1.3	0.1
CC(C)NC(=O)c1ccc(-c2cccc(C(F)(F)F)c2)o1	13.7	-35.0	3.0	6.9	1.4	0.9
CCCCn1nc2cc(C(=O)NC3CCCc4ccccc43)ccc2c1OCC (configuration not stated)	4.7	18.4	-3.7	11.2	0.8	0.9
O=c1c2ccccc2nnn1CSc1nc2ccccc2c(=O)n1Cc1ccco1	.	28.7	.	24.7	0.7	0.8
CCOc1ccc(-n2ccnc2SCC(=O)Nc2nnc(C)s2)cc1	3.0	21.0	1.2	17.7	0.8	0.8
CNC(=O)CSCc1cnn(-c2ccccc2)c1-n1cccc1	21.3	45.2	-3.5	75.8*	0.5	0.2
Cc1cc(-c2nc3cccnc3s2)ccc1NS(=O)(=O)c1ccc2c(c1)OCCO2	-3.7	96.2*	13.0	30.6	0	0.7
Cn1c(NCCCO)nc2c(c1=O)C1(CCCCC1)Cc1ccccc1-2	7.8	82.9*	36.0*	77.5*	0.2	0.2
Cc1ccc2c(c1)nnn2C1CCN(C(=O)C2CCCCC2)CC1	0.0	60.9*	3.9	90.7*	0.4	0.1
O=C(O)CSC1CC(=O)N(c2ccc(Cl)cc2)C1=O (configuration not stated)	.	-3.0	.	2.1	1	1
SMILES	PostGolgi yeast	CYP2C9 inhib	PostGolgi ctrl	CYP2C19 inh	CYP2C9 act	CYP2C19 act
O=C(c1cccc(C(F)(F)F)c1)N1CCC(O)(CS(=O)(=O)Cc2ccccc2)CC1	17.4	-13.1	18.9	21.9	1.1	0.8
CC1C(C(=O)Nc2ccccc2)CCCC1(C)C(=O)O (configuration not stated)	-4.1	10.3	2.7	-4.6	0.9	1
CCOC(=O)c1cnc2scnn2c1=O	6.1	-16.5	37.0*	-13.2	1.2	1.1
Cc1ccc(C(=O)C2COC(=O)C2)cc1 (configuration not stated)	4.0	-6.8	-2.7	-0.2	1.1	1
COc1ccc(CNC(=O)C(c2ccc(C)o2)N(C(=O)c2csnn2)c2ccc(C(C)C)cc2)cc1 (configuration not stated)	5.0	52.3*	-0.1	50.6*	0.5	0.5
CCC(Oc1ccccc1)C(=O)Nc1nnc(C)s1 (configuration not stated)	11.3	63.0*	31.0*	41.4	0.4	0.6
Cc1ccc2c(c1)N(C(=O)NC1CCCCC1)C(C)(C)CC2C (configuration not stated)	3.9	33.3	8.1	71.6*	0.7	0.3
Cc1sc(-c2ccccn2)nc1OC(=O)c1ccc(Cl)cc1	29.4	-2.7	5.9	-10.5	1	1.1
COCCN1C=C(C(=O)OC)C(c2cc3c(cc2Br)OCO3)C(C(=O)OC)=C1	8.8	27.0	13.5	45.8	0.7	0.5
CCOC(=O)C1CCCN(CCC(=O)Nc2ccc3c(c2)CCC3)C1 (configuration not stated)	1.4	6.1	1.3	17.8	0.9	0.8
CCOc1cc(C(=O)Nc2c3c(nn2C(C)(C)C)CS(=O)C3)cc(OCC)c1OCC (configuration not stated)	-3.2	.	-3.9	.	.	.
O=C(NCCOc1ccccc1)c1cncc(Br)c1	4.5	32.3	-2.1	84.0*	0.7	0.2
O=C(Nc1ccc(Br)cc1)c1cccnc1N1CCCCC1	-2.6	85.5*	32.2*	37.3	0.1	0.6
CCN(C(=O)c1ccnc(C(C)(C)C)c1)c1ccccc1	-9.1	44.7	1.8	60.6*	0.6	0.4
COc1cccc(NC(=O)C(NCC2CCCCC2)c2ccccc2)c1 (configuration not stated)	-1.6	77.2*	0.5	78.9*	0.2	0.2
CC(C)(C)SCCNC(=O)CN1C(=O)c2ccccc2S1(=O)=O	-4.5	13.9	5.3	3.9	0.9	1
O=C(COn1nnc2ccccc21)NCC1CCCCC1	-0.6	5.1	4.6	55.2*	0.9	0.4
COc1ccc(N2CCN(C(=O)C(CCSC)N=C3NS(=O)(=O)c4ccccc43)CC2)cc1 (configuration not stated)	-4.8	32.7	4.9	12.3	0.7	0.9
Cc1c(C(=O)N(C)Cc2ccccc2)oc2ccc(S(=O)(=O)N3CCCC3)cc12	1.4	95.3*	29.0	43.1	0	0.6
Cn1nnnc1SCC(=O)Nc1cc(C(=O)O)cc(C(=O)O)c1	20.0	3.6	-0.2	2.6	1	1
